Bioassay records: PubChem BioAssay, several laboratories
PostGolgi yeast = growth inhibition of a yeast mutant, post-Golgi transport screen; 98,000 compounds, 0.9% hits; inhibition, % at 10 µM; AID 739; post-Golgi transport phenotypic cell assay;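 note: yeast cells grown in 1536-well plates; yeast grown about 18 h at 30C before absorbance read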
PostGolgi ctrl = growth of the yeast control strain, post-Golgi counter-screen; efflux-deficient yeast background strain, growth absorbance A615, 16 h; inhibition, % at 10 µM; 98,000 compounds, 5% hits; AID 738
CYP2C9 inhib = human CYP2C9 inhibition | inhibition, % at 5 µM | P11712 | AID 777 | CYP2C9 Supersomes, luciferin-H conversion, luminescence | 96,000 compounds, 20% hits;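 active = blocking of liver enzyme CYP2C9 beyond about 50% at 5 µM, limit read from the data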
Target sequence (P11712 whole entry, looked up): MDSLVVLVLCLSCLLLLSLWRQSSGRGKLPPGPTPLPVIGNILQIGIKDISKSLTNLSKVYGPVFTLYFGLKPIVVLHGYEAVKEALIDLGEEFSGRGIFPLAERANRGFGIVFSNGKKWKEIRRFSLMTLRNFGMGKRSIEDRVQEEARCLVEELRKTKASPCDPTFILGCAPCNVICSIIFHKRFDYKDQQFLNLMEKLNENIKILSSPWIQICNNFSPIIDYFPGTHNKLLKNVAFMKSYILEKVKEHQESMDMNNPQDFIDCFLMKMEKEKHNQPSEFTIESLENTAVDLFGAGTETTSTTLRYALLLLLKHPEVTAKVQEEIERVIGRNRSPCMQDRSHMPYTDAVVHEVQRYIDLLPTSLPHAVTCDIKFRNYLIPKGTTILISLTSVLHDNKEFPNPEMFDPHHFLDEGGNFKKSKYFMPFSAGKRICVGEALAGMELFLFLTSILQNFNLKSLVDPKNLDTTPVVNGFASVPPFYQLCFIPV
CYP2C19 act = activators of human cytochrome P450 2C19; P33261; recombinant CYP2C19, luciferin-H EGE luminescence; stronger effect = higher value; 0 = fully inhibited enzyme, 1 = untreated enzyme; activation factor at 5 µM; 96,000 tested, under 10 active; AID 1025;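 active = activation factor of at least 2 at 5 µM in the primary screen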
CYP2C19 inh = blocks human cytochrome P450 2C19; inhibition, % at 5 µM; 96,000 compounds, 21% hits; CYP2C19 Supersomes, luciferin-H EGE luminescence, 30 min; P33261;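 active = CYP2C19 inhibition above a set limit at 5 µM in the primary screen, cut at about 50% in these data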
CYP2C9 activ = activators of human CYP2C9; 96,000 compounds, 1.4% hits; recombinant CYP2C9, luciferin-H conversion, luminescence; stronger effect = higher value; factor 1 = untreated enzyme, 0 = blocked; P11712; activation factor at 5 µM; AID 1024;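 active = activation factor of 2 or more for CYP2C9 at a 5 µM dose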
Of the large screens only hits and unclear results are named; the others gave an inactive call. The list is not random: actives were taken first. Their share in the collection is about 32%. Cut-off read from the data, not from the text of the source, unless noted: active = inhibition above about 30%; inactive = the rest.

CCOC(=O)C1CCCN(C(=O)c2sc3nc(-c4ccc(OC)cc4)cn3c2C)C1 (stereo not given)	none
Nc1nc2c3ccccc3nc(C3CC3)n2n1	none
CC(=O)c1cccc(NC(=O)N2CCCC2C(=O)NC2CCCCC2)c1 (stereo not given)	none
CCCCCn1c(Sc2nc3ccccc3s2)nc2c1c(=O)[nH]c(=O)n2C	PostGolgi ctrl 35, CYP2C9 inhib 51
COc1cc2c(cc1NC(=O)CN1CCN(S(=O)(=O)c3ccccc3F)CC1)oc1ccccc12	none
CCN(CC)CCC(=O)Nc1ccc2c(c1)N(C(=O)CN(CC)CC)c1ccccc1CC2	none
O=C(COc1ccc(Cl)cc1)N1CCCCC1	none
N#Cc1c2n(c3c(=O)n(Cc4ccccc4Cl)cnc13)CCCC2	CYP2C9 inhib 91.7, CYP2C19 inh 99.2
Cc1ccc(NC(=S)NCc2ccccn2)cc1	CYP2C9 inhib 69.2
CCOC(=O)c1c(-c2ccccc2)csc1NC(=O)C1CCCO1 (stereo not given)	none
Nn1cc(-c2ccccc2)nc1SCC(=O)NC1CCS(=O)(=O)C1 (stereo not given)	none
O=S(=O)(Nc1ccc(-c2cn3ccsc3n2)cc1)c1ccc2c(c1)OCCO2	CYP2C9 inhib 91.3, CYP2C19 inh 76.4
Cn1c(CSc2nc3ccc(Br)cc3[nH]2)nc2ccccc21	CYP2C19 inh 82
CCS(=O)(=O)Nc1cccc(-c2nc3cccnc3s2)c1C	none
O=C(c1ccncc1)N(Cc1ccco1)Cc1cc2ccccc2[nH]c1=O	CYP2C9 inhib 93, CYP2C19 inh 99
CCCCCCC(=O)N(O)C1CC(=O)N(c2ccc(Br)cc2)C1=O (stereo not given)	CYP2C19 inh 52
O=C(c1ccccc1)N1CCCC(c2nc3c(nnn3Cc3ccccc3)c(=O)[nH]2)C1 (stereo not given)	CYP2C9 inhib 78
Cc1cccn2c(=O)c(/C=N/O)c(N3CCCCC3)nc12	none
O=C(COc1ccc2oc(-c3ccccc3)cc(=O)c2c1)NCc1ccco1	CYP2C9 inhib 58
O=C(CSc1nnnn1C1CC2CCC1C2)Nc1ccnc2ccccc12 (stereo not given)	none
O=C(NCc1ccccc1)NC(=O)c1ccncc1	CYP2C9 inhib 82, CYP2C19 inh 95
Nc1nc2c3ccccc3nc(Cc3ccccc3)n2n1	CYP2C19 inh 55
COc1ccc(C)cc1NC(=O)CN(C)S(=O)(=O)c1cccs1	CYP2C19 inh 89, CYP2C9 activ 2.3
COC(=O)CN(c1nc(C)cc(OC)n1)S(=O)(=O)c1ccc(C)cc1	none
O=C(NCc1ccccn1)C1CCN(S(=O)(=O)c2cnc[nH]2)CC1	none
c1ccc(-c2ccccc2-c2nc(-c3cccnc3)no2)cc1	PostGolgi yeast 38, PostGolgi ctrl 34, CYP2C9 inhib 96, CYP2C19 inh 73
COc1cnn(-c2ccccc2)c(=O)c1SCc1ccc(Cl)cc1Cl	PostGolgi ctrl 36.1, CYP2C19 inh 67.2
COc1ccc(CCn2c(-c3ccco3)nc3nc4ccccc4nc32)cc1	CYP2C9 inhib 82, CYP2C19 inh 83
O=C(CCNc1cc(Cl)cc(Cl)c1)c1cccs1	none
O=C(Nn1c(=S)[nH]c2ccccc2c1=O)c1ccncc1	CYP2C19 inh 85
CCc1c(C(=O)Nc2ccncc2)csc1C	CYP2C9 inhib 84, CYP2C19 inh 98
COc1ccc(C(=O)CN(C(=O)c2ccc(Cl)cc2)N2C(=O)C3CCCCC3C2=O)cc1 (stereo not given)	none
Nc1nonc1-c1nc2ccccc2n1Cc1ccc(Cl)cc1	CYP2C9 inhib 53.1, CYP2C19 inh 74.7
COc1ccc(Cl)cc1NC(=O)Cn1cccc1	CYP2C9 activ 2.8
CCN1C(=O)CC(c2ccco2)Sc2ccccc21 (stereo not given)	CYP2C19 inh 53
CC1(C)NC(C)(C)C(O)(C(N)=O)C1=O (stereo not given)	none
COc1cccc(C(=O)Nc2nnc(-c3cccs3)s2)c1	CYP2C9 inhib 70
CCN1CCN(C(=O)c2ccccc2N(Cc2ccccc2)S(=O)(=O)c2ccc(C)cc2)CC1	CYP2C19 inh 71.6
Cc1c(C(N)=O)sc2ncn(CC(=O)OC(C)C)c(=O)c12	none
O=C1c2ccccc2-c2cccc(NS(=O)(=O)c3ccc(C(F)(F)F)cc3)c21	CYP2C9 inhib 88.1
O=C(c1cc(S(=O)(=O)N2CCOCC2)c(Cl)cc1Cl)N1CCCCC1	none
c1cnc(SCCOc2cccc3ccccc23)nc1	CYP2C19 inh 57
CCOC(=O)N1CCN(CC(=O)c2ccc3c(c2)CCN3C(C)=O)CC1	none
CC(C)CCn1c(N2CCN(c3cccc(Cl)c3)CC2)nc2c1c(=O)[nH]c(=O)n2C	PostGolgi ctrl 35 (no result: CYP2C9 inhib, CYP2C19 act, CYP2C19 inh, CYP2C9 activ)
Cc1n[nH]c(C)c1S(=O)(=O)N(CC(=O)N1CCc2ccccc21)c1ccc(C(C)C)cc1	CYP2C9 inhib 58
Cc1c(NC(=O)c2cc(CC(C)C)on2)c(=O)n(-c2ccccc2)n1C	none
C#CCn1c(S(=O)(=O)Cc2ccc(F)cc2)nc(-c2ccccc2)c1-c1ccccc1	CYP2C9 inhib 92, CYP2C19 inh 98
O=C(NC1CCCCCC1)C1CCN(S(=O)(=O)c2ccccc2)CC1	none
C=CCOc1ccccc1CNn1nnnc1N	none
O=C(COC(=O)c1cccc(S(=O)(=O)N2CCc3ccccc32)c1)NC1CCS(=O)(=O)C1 (stereo not given)	none
CC(C)OCCCNc1ncnc2c1[nH]c1ccccc12	none
CCCCn1c(SCc2nc(N)nc(Nc3ccccc3C)n2)nc2ccccc2c1=O	CYP2C9 inhib 99, CYP2C19 inh 87
Cn1c(SCC(=O)c2ccccc2)nnc1-c1ccc(O)cc1	CYP2C19 inh 93
COc1ccc(CCCc2nnc(SCC(=O)Nc3cc(C)c(C)cc3Br)o2)cc1	CYP2C9 inhib 83, CYP2C19 inh 69
COC(=O)c1cc(=O)n(Cc2ccc3c(c2)OCO3)c(=Nc2ccccc2)s1	CYP2C9 inhib 68
Cc1sc2ncn(CC(=O)NCCN3CCOCC3)c(=O)c2c1S(=O)(=O)N1CCC(C)CC1	none
CC(=O)c1ccc(NC(=O)C2CC(c3ccc(F)cc3)=NO2)cc1 (stereo not given)	none
Cc1cc(C)cc(N(C(=O)c2ccc3c(c2)OCO3)C2C=CS(=O)(=O)C2)c1 (stereo not given)	CYP2C19 inh 54
C=CCn1c(=O)c2ccccc2n2c(SCc3cc(=O)n4ccsc4n3)nnc12	none
CCOC(=O)c1c(Nc2ccccc2N)cc(C)nc1C	CYP2C19 inh 72
COc1ccc(N(CC(=O)Nc2cc(C(=O)O)ccc2C)S(=O)(=O)c2c(C)noc2C)cc1	none
c1ccc(-c2nc(N3CCN(c4ccccc4)CC3)nc(-n3ccnc3)n2)cc1	PostGolgi ctrl 53.8, CYP2C9 inhib 65.6, CYP2C19 inh 52.5
Cc1cccc(N(C(=O)c2ccc(Cl)cc2)C2CS(=O)(=O)CC2OC(=O)c2ccc(Cl)cc2)c1 (stereo not given)	none
COc1ccc(-c2nc(CS(=O)CC(=O)NCc3ccc(Cl)cc3)c(C)o2)cc1 (stereo not given)	CYP2C9 inhib 79, CYP2C19 inh 80
CC(=O)Nc1ccc(OC(F)(F)C(F)C(F)(F)F)c(NC(C)=O)c1 (stereo not given)	none
COc1ccc2nc(SCC(=O)N3CCCCCC3)c(C#N)cc2c1	PostGolgi ctrl 32
CCOC(=O)Cn1c2ccccc2c2nc3ccccc3nc21	CYP2C19 inh 58
